Results on 84 compounds are retold here after PubChem BioAssay AID1645851 (National Center for Advancing Translational Sciences (NCATS), 2021).

About 1,200 (0.86%) of roughly 140,000 compounds were called active. Only a selection was taken, and actives are over-represented in it overall. Values without a mark were called inactive. No stated cut-off is given here; in the data, active means activity change below about -25%; inactive means the rest.
On the % scale 0 is the no-effect control and ±100 the full control effect.

Sequence of Inositol hexakisphosphate kinase 1 (Homo sapiens) (Q92551 whole entry, looked up): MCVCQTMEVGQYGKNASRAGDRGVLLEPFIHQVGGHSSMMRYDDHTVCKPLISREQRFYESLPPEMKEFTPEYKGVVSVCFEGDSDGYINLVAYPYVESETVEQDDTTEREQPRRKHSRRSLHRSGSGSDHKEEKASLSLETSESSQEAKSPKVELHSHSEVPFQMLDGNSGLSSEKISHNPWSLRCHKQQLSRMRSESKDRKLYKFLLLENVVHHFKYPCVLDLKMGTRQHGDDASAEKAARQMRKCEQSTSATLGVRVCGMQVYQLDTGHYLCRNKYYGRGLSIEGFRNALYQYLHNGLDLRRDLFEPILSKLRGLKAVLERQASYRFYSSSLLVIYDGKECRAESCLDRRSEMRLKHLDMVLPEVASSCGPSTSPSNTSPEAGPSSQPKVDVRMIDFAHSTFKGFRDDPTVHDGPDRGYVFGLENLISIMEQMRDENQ

In the assay the target is Inositol hexakisphosphate kinase 1 (Homo sapiens) (UniProt Q92551). Briefly: Primary qHTS assay for small molecule inhibitors of Inositol hexaphosphate kinase 1 (IP6K1). Further: series mostly up to about 58 µM. As to conditions: ADP-Glo luminescence, 2 h, active compounds read low. The text has this:
Assay Provider: Huijun Wei, M.S., Ph.D. School of Medicine, Johns Hopkins University, Baltimore, MD Inositol hexakisphosphate kinases (IP6Ks) catalyze pyrophosphorylation of inositol hexakisphosphate (IP6) into inositol 5-diphospho-1,2,3,4,6-pentakisphosphate (IP7), which is involved in numerous areas of cell physiology including glucose homeostasis, blood coagulation and neurological development. Inhibition of IP6Ks may be effective for the treatment of Type II diabetes, thrombosis, and psychiatric disorders. We performed a quantitative high throughput screen (qHTS) of 158,410 compounds for IP6K1 inhibitors using ankinase activity ADP-Glo Max assay. […] Medicinal chemistry SAR efforts in three chemical series identified potent IP6K1 inhibitors, which were further validated in an orthogonal LC-MS IP7 analysis.
PROTOCOL TABLE SEQUENCE No. (e.g., 1, 2, 3, etc.); […] (e.g., Cells, Incubation, Reagent, etc.); VALUE and DESCRIPTION. 1. Reagent, 3 uL of 1.3 mM ATP and 130 uM IP6 mixture in assay buffer was dispensed to a white, 1536-well assay plate. 2. Compound, 23 nL of compounds of the top two doses (57.5 uM and 19.1 uM final concentration) of the libraries were dispensed into the mixture using the Kalypsis pintool. 3. Reagent, 1 uL of 2.4 uM IP6K1 was dispensed to the assay plates. 4. Incubation, 2 hr incubation at room temperature. 5. Reagent, 2 uL of ADP-Glo reagent was added to the wells. 6. Incubation, 1 hr incubation at room temperature. 7. Reagent, 4 uL or ADP-Glo substate was added to the wells. 8. Incubation, 45 min incubation at room temperature. 9. Detection, luminescence signal was detected using the ViewLux microplate imager (PerkinElmer).
A general note: Quantitative high-throughput screening tests each substance at several concentrations.
With `FC(F)(F)c1ccc(CN2CCC3(CC(c4cccc(C(F)(F)F)c4)=NO3)C2)cc1` (centres undefined), the activity change is -5.41%. The same measure for `CCOc1ccccc1NC(=O)CN1C(=O)C(c2ccccc2)=NC12CCCC2`: 7.82%. `O=C1CCN(CC(O)COc2ccccc2)c2cc3c(cc2CN1CC1CC1)OCO3` (centres undefined): the activity change was -10.5%. `O=C(CC1CCCN(c2cnn(CC3CC3)c(=O)c2)C1)N1CCCC1` (centres undefined): the activity change is 15.7%. For the compound `COc1ccc(Cn2c(=O)c(C(=O)N3CCN([S+](=O)([O-])c4c(C)noc4C)CC3)nc3cccnc32)cc1`, the activity change was 10.5%. On to `O=C(Nc1ccc(C(=O)O)c(O)c1)c1ccccc1`, for which the activity change was 7.03%. The same measure for `CCOc1ccc(N2CC(c3nc4ccccc4n3CCOc3ccc(OC)cc3)CC2=O)cc1` (centres undefined): -11.8%; for `CCc1ccc(CN(C)C(=O)c2ccc3oc(-c4cccc(F)c4)nc3c2)nc1`: 12.9%. As for `O=C(OCc1ccccc1)N1CCOCC12CCN(Cc1ccncc1Cl)CC2`, the activity change is 13%. On to `COc1ccc(C(=O)N2CCCC2C(=O)N2CCCC2c2nc3ccncc3[nH]2)cc1` (centres undefined), for which the activity change is 15.6%.

Regarding `Cc1ccccc1C(=O)N1CCCC(C(=O)N2CCC(c3ccccc3)CC2)C1` (centres undefined), the activity change is -2.33%. Turning to `Cc1nn(-c2ccccc2)c2c1C(C)N(C1CCN(C(=O)C(C)C)CC1)C2=O` (centres undefined), the activity change was 2.6%. The figure for `CCc1ccccc1N1CC(c2nc3ccccc3n2CCCCOc2ccccc2)CC1=O` (centres undefined) is -28.8% (active). `COc1ccccc1-c1cc(-c2cccc([S+](C)(=O)[O-])c2)c2onc(C)c2n1`: the activity change was 2.9%. With `CCOC(=O)c1cc(-c2ccc(OC)c(S(=O)(=O)Nc3ccc(OC)cc3OC)c2)on1`, the activity change is 1.78%. Turning to `CC1(c2ccccc2)N(Cc2ccccc2F)C(=O)OC12CCN(Cc1cccc(O)c1)CC2` (centres undefined), the activity change was -6.41%.

As to `CC(C)Cn1c(=O)c(C(=O)NCc2ccc(F)cc2)nc2cccnc21`, the activity change was 8.42%. For the compound `CCOc1ccccc1NC(=O)C1=C(C)Nc2ncnn2C1c1ccc(NC(C)=O)cc1` (centres undefined), the activity change was -19.2%. With `Cc1cccc(C(=O)N2CCC3(CC2)CC(c2ccccc2)CN(C)C3)n1` (centres undefined), the activity change is -35.9% (active).

In the case of `Cc1nc2c(c(C)nn2-c2ccccc2)c(C)c1CCC(=O)NCCc1ccc(Cl)cc1`, the activity change was 11.8%.

For `O=C(NCc1ccccc1)c1c(-c2ccccc2)cc(=O)n2c1CCCC2`, the activity change was 5.1%.

Regarding `O=C(NCc1ccc(F)c(F)c1)C1CCCN(Cc2cccc(-c3cccs3)c2)C1` (centres undefined), the activity change is 0.462%. Turning to `N#CSc1cc(SC#N)c(N)nc1N`, the activity change is -42.8% (active). Take `COCCn1c(=O)n([C@H]2CCCN(C(=O)CCc3ccccc3)C2)c2ncccc21`: the activity change was 6.71%.

In the case of `O=[S+]([O-])(c1ccccc1)N1CC2(COCCN(Cc3cc(F)ccc3F)C2)C1`, the activity change is 8.88%. `C#C[C@]1(O)CC[C@H]2[C@@H]3CCC4=C/C(=N/O)CC[C@@H]4[C@H]3CC[C@@]21CC`: the activity change was -79.6% (active). The same measure for `COc1ccc(-c2ccc3ncc(Nc4ccc(C(F)(F)F)cc4)n3n2)cn1`: -13.9%; for `CCOC(=O)c1scc(-c2ccccc2)c1S(=O)(=O)Nc1ccccc1F`: -14.6%. The figure for `COc1ccc2[nH]c3c(c2c1)CCNC31CCN(C(=O)c2ccccc2)CC1` is 15.7%.

Consider `CN(C)[C@@H]1C(=O)C(C(N)=O)=C(O)[C@@]2(O)C(=O)C3=C(O)c4c(O)ccc(Cl)c4[C@@H](O)[C@H]3C[C@@H]12`, for which the activity change is -40.7% (active). As for `CC1=C[C@@H](CNC(C)C)[C@H](C(C)C)C[C@H]1Cc1nnc(-c2ccc(N(C)C)cc2)o1`, the activity change is -0.243%. On to `CCOC(=O)c1ccc(NC(=O)CSc2nc3c([nH]c4ccccc43)c(=O)n2C)cc1`, for which the activity change is 32.9%. As for `CCc1ccccc1NC(=O)c1ccc(F)c(S(=O)(=O)NC2CCCCCC2)c1`, the activity change is 15.5%. In the case of `CC(=O)Nc1ccc(S(=O)(=O)N[C@H]2CO[C@H]3[C@@H]2OC[C@@H]3n2nnnc2-c2ccc(N(C)C)cc2)cc1`, the activity change is 2.63%.

On to `COc1ccc(-c2ccc3ncc(Nc4cc(F)cc(N5CCOCC5)c4)n3n2)cn1`, for which the activity change is -29.7% (active). With `COc1ccc(NC(=O)N2CCC(CC(=O)NCc3ccccc3)C2)cc1OC` (centres undefined), the activity change was -12.4%. On to `CC(C)CCNC(=O)c1cnc2c(c1)N(Cc1ccccc1)CCC2`, for which the activity change was 3.22%.

Turning to `Cc1cc(=O)n(CC(=O)NCCc2ccc(Cl)cc2)c(N2CCc3ccccc3C2)n1`, the activity change was 19.5%. The same measure for `Cn1cc(C(=O)N2CCC(C(=O)N3CCCCCCNC(=O)CC3)CC2)cn1`: -7.37%. Turning to `Cc1ccc(CNC(=O)CCc2c(C)nc3c(c(C)nn3-c3ccccc3)c2C)cc1`, the activity change is -26.3% (active). With `CN(c1ccccc1)c1cc(=O)c2ccnc(NC3CCOCC3)c2o1`, the activity change was -36.2% (active).

Take `Cn1ncc2c(C(=O)NCc3ccc(Cl)cc3)cc(-c3ccc(F)cc3)nc21`: the activity change is 11.6%. For the compound `Cc1ccc(NC(=O)c2cc(S(=O)(=O)NCCC3=CCCCC3)ccc2F)cc1C`, the activity change was -26.3% (active). As to `N#Cc1ccc(CN2CC(Oc3ccc(F)cc3F)C2)cc1`, the activity change was -14.3%. Consider `Cc1ccccc1Cc1c(C)nc2c(C(=O)N3CCc4c(c(-c5nncn5C)nn4C)C3)cnn2c1C`, for which the activity change was 9.9%. The figure for `CN(C)CC1(O)CCC2(CCN(C(=O)c3ccc4ccccc4n3)CC2)CC1` is -13.2%; for `O=C(NC1CCN(Cc2ccccc2)CC1)c1ccc(Cn2c(=O)c3ccccc3n(Cc3cccc(F)c3)c2=O)cc1` it is 6.69%; for `COc1ccc(-c2nc(-c3ccccc3)nc3c2CN(C(=O)c2ccc(C)cc2)CC3)cc1` it is 6.25%.

With `Cc1ccc(SCC(=O)Nc2ccc3oc(-c4ccccc4C)nc3c2)cc1`, the activity change is 18.6%. Turning to `CCOc1ccccc1CNC(=O)C1CCCN(S(=O)(=O)c2ccc3c(ccn3C)c2)C1` (centres undefined), the activity change is -3.08%.

For `CSCC(=O)N1CCC2(CC1)CC(c1ccccc1)CN(C)C2` (centres undefined), the activity change was 3.1%. As to `CO[C@H]1C=CO[C@@]2(C)Oc3c(C)c(O)c4c(O)c(c(/C=N/N5CCN(C)CC5)c(O)c4c3C2=O)NC(=O)/C(C)=C\C=C[C@H](C)[C@H](O)[C@@H](C)[C@@H](O)[C@@H](C)[C@H](OC(C)=O)[C@@H]1C`, the activity change is -33.1% (active).

`O=C(NCC1CN(C(=O)c2cnccn2)CC12CCOCC2)N1CCCC1` (centres undefined): the activity change was 5.72%. On to `CCOC(=O)c1ccc(NC(=O)c2c(NCc3cccs3)sc3c2CCCC3)cc1`, for which the activity change was -31.3% (active).

Take `Cc1ccc(CN2C(=O)[C@@H]3C[C@@H](O)CN3C3(CN(Cc4ccc(C(F)(F)F)cc4)C3)C2=O)o1`: the activity change was -6.91%. The figure for `O=Cc1cccc(-c2cc(F)cc(F)c2)c1` is -5.81%; for `O=C(Cc1cccc(F)c1)N1CCC[C@H]1c1nc(-c2ccc(F)cc2)n[nH]1` it is 21.1%. In the case of `N#CC1CCN(C(=O)c2ccc3nnc(Cc4ccco4)n3c2)CC1`, the activity change is 2.16%. `COc1ccc(OCCCn2c(C3CC(=O)N(c4ccc(F)cc4)C3)nc3ccccc32)cc1` (centres undefined): the activity change is -3.06%. For `COc1cc(C(=O)NCCS(=O)(=O)N2CCN(c3ccccc3)CC2)cc(OC)c1OC`, the activity change is 23.9%.

For the compound `COc1ccc(-n2nc(C3CCN(Cc4ccccn4)CC3)[nH]c2=O)cc1`, the activity change was 7.19%. Turning to `Cn1nc(C2CCCN(C(=O)NCc3ccccc3)C2)n(Cc2ccccc2)c1=O` (centres undefined), the activity change is -4.56%.

As to `O=c1c2nc(-c3ccccc3)ccc2ncn1Cc1ccccc1`, the activity change was 5.89%. On to `Cn1ncc2c(C(=O)N3CCN(c4ncccn4)CC3)cc(-c3ccc(C(F)(F)F)cc3)nc21`, for which the activity change is 2.25%. For the compound `CN(C)c1ccc(CN(C)C2CCc3ccccc3C2)cc1` (centres undefined), the activity change was -16.7%. In the case of `COC(=O)c1ccc(CO[C@H]2CCC=C3C[C@@H](O)CC[C@@]32C)cc1`, the activity change was 17.7%. With `CC1(C)[C@H](Cc2cc(CC3CCCCC3)on2)C[C@@H]1NC(=O)C1CCC1`, the activity change was -13.8%. The figure for `O=C(C1CC1)N1CCC(N2CC(OCC3CC3)C23CCOCC3)CC1` (centres undefined) is -1.99%; for `CCOc1ncccc1C(=O)N1CCN(Cc2ccccc2)CC(O)C1` (centres undefined) it is -34.4% (active). For `O=C(OCCN1CCOCC1)c1cccnc1Nc1cccc(C(F)(F)F)c1`, the activity change is -58.6% (active). On to `COc1ccccc1-c1ccc(CN2CCC(NC(=O)c3ccc(Cl)nc3)C2)cc1` (centres undefined), for which the activity change is 8.29%. With `Cc1noc(-c2ccc(OC3CN(C(=O)c4ccco4)C3)cc2)n1`, the activity change is 5.28%.

On to `O=C(NCC1CCOCC1)Nc1cccc(Cl)c1`, for which the activity change is 18.6%.

On to `C[C@H]1[C@@H]2[C@@H](O)C([C@H](C)C(=O)NC3CCCC3)CC[C@@]2(C)CC[C@@H]1NC(=O)c1ccc(C#N)cc1` (some centres undefined), for which the activity change was 8.22%. For `Cn1c(CCC(=O)N2CC[C@H](CO)[C@H](O)C2)nc2cccnc21`, the activity change is -2.6%.

On to `CN(c1ccccc1)c1cc(=O)c2ccnc(-c3ccc(CO)cc3)c2o1`, for which the activity change was -7.57%. The same measure for `COc1ccc(C2Cn3nnc(C(=O)N4CCN(C(=O)c5ccc(C)cc5C)CC4)c3CO2)cc1` (centres undefined): -25.2% (active); for `O=C(NCC1CCCCC1)[C@@H]1CCCN1c1ccnc2ccnn12`: -2.98%. With `Cc1ccc(C2(O)CCN(c3nccc(CCC(F)(F)F)n3)CC2)nc1`, the activity change is -3.3%. On to `CC1=C(C(=O)N(C)C)C(c2ccc(Cl)cc2)N2C(CC(=O)NC(C)c3ccccc3)=CSC2=N1` (centres undefined), for which the activity change is 33.5%. With `O=C(C1CCCN(C(=O)C2CC2)C1)N1CCC(N2CCCC2=O)CC1` (centres undefined), the activity change is -0.186%. Turning to `COC(=O)[C@H](NC(=O)[C@@H]1C[C@H](NC(=O)Nc2ccc(F)cc2F)CN1C(C)=O)C(C)C`, the activity change is -6.82%. The same measure for `CC(C)(C)c1ccc(C(=O)Nc2cc(Cl)c(Br)cc2C(=O)O)cc1`: -35.3% (active); for `CC(C)OCCCNC(=O)c1cc(-c2ccc(C(F)(F)F)cc2)nc2c1cnn2C`: -2.02%.
